Experiments:
Assay in all cases: DAPPL (digital affinity profiling via proximity ligation, sequencing); 10 mM Tris-HCl pH 7.5, 50 mM NaCl, 1 mM DTT, 4% glycerol, room temperature, 30 min; GST-TFs on glutathione beads, 16-mer random dsDNA library, 0.1% formaldehyde crosslink after washing; high values mean tight binding
Conditions in all cases: protein: recombinant; tags: N-terminal GST; dsDNA, one strand shown
ELK1 = target: T1, ELK1 (Homo sapiens, UniProt P19419 1-428)
T1 sequence: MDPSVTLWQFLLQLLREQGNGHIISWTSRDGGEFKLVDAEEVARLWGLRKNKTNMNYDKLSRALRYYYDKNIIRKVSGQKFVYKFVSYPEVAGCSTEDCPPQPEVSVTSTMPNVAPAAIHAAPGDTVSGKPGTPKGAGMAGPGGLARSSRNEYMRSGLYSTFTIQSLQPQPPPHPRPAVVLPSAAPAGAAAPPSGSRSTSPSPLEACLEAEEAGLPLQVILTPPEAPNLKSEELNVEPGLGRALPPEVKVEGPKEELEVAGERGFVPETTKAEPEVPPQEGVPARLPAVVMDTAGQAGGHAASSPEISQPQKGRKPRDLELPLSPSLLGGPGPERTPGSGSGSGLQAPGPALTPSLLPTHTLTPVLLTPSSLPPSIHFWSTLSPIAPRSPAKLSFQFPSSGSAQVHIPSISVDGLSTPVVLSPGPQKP
How it was run: (§1)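 Sequencing on an Illumina NextSeq500 followed washing, crosslinking with 0.1% formaldehyde, proximity ligation (BsaI/T4 ligase, 1 h, 37 °C) and PCR amplification of pools that had been incubated for 30 min at room temperature with 200 nmole of a random double-stranded 16-mer DNA library in Tris/NaCl/DTT/glycerol buffer. Each pool held DNA-barcoded human transcription factors, expressed in yeast as GST fusions and captured on glutathione beads, plus a tag-only sample. Binding signal is a hexamer's read frequency for a factor divided by its frequency in the tag-only sample.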

GABPA = target: T2, GABPA (Homo sapiens, UniProt Q06546 1-454)
T2 sequence: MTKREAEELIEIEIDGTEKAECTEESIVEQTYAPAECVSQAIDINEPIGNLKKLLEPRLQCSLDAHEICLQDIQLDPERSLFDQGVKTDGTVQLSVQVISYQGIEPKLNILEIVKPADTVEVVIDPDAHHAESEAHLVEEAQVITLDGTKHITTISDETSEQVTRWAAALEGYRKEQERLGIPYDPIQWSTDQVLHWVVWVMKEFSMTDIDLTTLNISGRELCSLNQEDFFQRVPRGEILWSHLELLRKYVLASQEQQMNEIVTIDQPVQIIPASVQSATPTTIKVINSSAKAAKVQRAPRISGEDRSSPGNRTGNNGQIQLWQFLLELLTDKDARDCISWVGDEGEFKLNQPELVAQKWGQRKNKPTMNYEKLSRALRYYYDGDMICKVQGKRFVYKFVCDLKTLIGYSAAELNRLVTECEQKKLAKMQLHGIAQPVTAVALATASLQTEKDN
How it was run: as §1

ELF1 = ELF1 (Homo sapiens, UniProt P32519 1-619)
Sequence of ELF1 (P32519 whole entry): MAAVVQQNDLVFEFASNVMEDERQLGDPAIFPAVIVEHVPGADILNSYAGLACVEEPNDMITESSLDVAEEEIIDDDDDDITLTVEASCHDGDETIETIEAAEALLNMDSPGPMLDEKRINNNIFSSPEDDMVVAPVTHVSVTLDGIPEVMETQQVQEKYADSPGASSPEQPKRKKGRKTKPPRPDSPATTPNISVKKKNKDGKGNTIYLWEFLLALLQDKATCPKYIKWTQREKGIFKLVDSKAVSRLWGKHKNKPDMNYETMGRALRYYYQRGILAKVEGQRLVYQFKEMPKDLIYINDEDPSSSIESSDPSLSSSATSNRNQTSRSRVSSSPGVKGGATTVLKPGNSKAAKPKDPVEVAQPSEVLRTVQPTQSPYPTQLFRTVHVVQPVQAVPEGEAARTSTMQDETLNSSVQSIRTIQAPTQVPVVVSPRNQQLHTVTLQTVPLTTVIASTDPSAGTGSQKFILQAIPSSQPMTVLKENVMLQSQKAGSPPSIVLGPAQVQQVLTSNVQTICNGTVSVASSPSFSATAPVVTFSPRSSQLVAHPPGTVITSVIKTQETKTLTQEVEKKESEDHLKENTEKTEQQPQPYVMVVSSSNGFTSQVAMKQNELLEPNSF
How it was run: as §1

SPIB = SPIB (Homo sapiens, UniProt Q01892 1-262)
Sequence of SPIB (Q01892 whole entry): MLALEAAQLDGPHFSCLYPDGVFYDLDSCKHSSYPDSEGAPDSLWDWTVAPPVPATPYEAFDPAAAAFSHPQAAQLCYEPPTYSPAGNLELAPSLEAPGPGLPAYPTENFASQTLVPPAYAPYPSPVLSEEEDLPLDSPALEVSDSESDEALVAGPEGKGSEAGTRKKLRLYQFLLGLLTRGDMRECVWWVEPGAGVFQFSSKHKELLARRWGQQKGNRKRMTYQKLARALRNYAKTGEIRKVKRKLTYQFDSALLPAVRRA
How it was run: as §1

FEV = target: T3, FEV (Homo sapiens, UniProt Q99581 1-238)
T3 sequence: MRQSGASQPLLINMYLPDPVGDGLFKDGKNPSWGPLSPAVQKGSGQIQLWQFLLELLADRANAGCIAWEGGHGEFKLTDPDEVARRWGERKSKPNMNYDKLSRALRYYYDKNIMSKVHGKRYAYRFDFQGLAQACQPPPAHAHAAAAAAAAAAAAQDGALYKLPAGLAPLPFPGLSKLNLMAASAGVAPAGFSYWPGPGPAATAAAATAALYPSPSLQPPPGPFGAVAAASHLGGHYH
How it was run: as §1

ETV5 = ETV5 (Homo sapiens, UniProt P41161 1-510)
Sequence of ETV5 (P41161 whole entry): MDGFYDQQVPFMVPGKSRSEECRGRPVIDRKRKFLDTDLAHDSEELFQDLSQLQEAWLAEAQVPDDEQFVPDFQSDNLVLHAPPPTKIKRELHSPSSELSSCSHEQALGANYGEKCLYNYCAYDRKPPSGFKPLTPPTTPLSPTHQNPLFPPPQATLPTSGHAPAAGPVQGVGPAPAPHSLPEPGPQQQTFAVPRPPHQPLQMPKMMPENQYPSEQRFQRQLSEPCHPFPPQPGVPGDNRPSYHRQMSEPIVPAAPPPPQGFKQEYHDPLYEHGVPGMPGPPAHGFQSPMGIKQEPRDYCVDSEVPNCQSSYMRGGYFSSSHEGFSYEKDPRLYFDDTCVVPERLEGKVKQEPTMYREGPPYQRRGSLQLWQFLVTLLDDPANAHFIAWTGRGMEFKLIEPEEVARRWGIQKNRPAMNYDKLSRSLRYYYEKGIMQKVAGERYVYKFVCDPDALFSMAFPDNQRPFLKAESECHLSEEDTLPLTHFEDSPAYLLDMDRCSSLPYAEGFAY
How it was run: as §1

ELF4 = ELF4 (Homo sapiens, UniProt Q99607 1-663)
Sequence of ELF4 (Q99607 whole entry): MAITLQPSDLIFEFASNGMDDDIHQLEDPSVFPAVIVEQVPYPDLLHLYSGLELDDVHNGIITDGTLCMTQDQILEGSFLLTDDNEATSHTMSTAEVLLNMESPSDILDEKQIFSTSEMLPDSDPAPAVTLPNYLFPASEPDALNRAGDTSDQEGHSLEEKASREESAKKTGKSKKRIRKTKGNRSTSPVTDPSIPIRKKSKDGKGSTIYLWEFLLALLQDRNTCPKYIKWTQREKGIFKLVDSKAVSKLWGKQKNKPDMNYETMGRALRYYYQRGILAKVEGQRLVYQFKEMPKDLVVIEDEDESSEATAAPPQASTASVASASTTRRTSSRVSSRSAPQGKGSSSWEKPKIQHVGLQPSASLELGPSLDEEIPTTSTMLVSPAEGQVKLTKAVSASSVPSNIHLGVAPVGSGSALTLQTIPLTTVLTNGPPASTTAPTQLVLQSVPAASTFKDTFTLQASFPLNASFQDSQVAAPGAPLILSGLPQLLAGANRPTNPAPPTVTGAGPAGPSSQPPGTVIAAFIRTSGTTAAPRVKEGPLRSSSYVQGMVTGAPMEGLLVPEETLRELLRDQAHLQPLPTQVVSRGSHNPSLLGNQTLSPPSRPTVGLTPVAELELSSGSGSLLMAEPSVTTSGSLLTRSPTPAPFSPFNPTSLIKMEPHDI
How it was run: as §1

ELK4 = target: T4, ELK4 (Homo sapiens, UniProt P28324-2 1-405)
T4 sequence: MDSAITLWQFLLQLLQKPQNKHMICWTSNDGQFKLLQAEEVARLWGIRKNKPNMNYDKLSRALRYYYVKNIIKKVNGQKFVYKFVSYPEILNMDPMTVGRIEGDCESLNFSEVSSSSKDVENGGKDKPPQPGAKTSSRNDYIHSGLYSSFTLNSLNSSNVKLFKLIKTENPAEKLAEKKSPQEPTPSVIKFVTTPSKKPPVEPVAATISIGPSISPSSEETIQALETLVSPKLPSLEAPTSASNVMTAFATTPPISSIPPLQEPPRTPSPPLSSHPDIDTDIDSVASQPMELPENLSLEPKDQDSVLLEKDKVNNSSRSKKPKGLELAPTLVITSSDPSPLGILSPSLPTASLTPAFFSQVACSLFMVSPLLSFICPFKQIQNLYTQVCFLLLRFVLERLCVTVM
How it was run: as §1

ETV1 = ETV1 (Homo sapiens, UniProt P50549 1-477)
Sequence of ETV1 (P50549 whole entry): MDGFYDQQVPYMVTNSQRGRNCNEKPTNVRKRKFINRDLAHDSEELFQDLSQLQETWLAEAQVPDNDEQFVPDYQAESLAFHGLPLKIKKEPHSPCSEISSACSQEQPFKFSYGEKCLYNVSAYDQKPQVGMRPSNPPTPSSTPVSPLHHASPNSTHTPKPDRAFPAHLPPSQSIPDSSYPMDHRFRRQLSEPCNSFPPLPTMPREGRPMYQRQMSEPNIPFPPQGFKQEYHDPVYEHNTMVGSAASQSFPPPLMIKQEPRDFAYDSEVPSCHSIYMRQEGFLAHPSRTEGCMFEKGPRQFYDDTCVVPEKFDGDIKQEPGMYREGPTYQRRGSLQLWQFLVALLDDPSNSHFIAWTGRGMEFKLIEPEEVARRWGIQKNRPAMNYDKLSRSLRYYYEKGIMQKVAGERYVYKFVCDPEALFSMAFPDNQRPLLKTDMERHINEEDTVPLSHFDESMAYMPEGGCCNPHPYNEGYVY
How it was run: as §1

ERF = target: T5, ERF (Homo sapiens, UniProt P50548 1-548)
T5 sequence: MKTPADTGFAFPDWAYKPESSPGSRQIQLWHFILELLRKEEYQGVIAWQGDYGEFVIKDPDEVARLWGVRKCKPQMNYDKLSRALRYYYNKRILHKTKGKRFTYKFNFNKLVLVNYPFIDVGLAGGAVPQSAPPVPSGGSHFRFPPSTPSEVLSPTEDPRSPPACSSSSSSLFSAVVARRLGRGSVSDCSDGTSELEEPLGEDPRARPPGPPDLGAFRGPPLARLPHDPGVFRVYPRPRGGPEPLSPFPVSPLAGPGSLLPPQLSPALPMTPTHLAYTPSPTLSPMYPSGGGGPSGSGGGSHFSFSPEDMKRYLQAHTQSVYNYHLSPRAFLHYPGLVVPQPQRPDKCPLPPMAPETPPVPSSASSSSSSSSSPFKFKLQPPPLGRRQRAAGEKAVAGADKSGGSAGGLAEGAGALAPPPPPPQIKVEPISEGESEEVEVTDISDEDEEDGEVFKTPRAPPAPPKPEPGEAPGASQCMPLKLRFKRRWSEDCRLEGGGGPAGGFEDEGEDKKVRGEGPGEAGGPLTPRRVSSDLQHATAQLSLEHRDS
How it was run: as §1

ETV3L = target: T6, ETV3L (Homo sapiens, UniProt Q6ZN32 1-361)
T6 sequence: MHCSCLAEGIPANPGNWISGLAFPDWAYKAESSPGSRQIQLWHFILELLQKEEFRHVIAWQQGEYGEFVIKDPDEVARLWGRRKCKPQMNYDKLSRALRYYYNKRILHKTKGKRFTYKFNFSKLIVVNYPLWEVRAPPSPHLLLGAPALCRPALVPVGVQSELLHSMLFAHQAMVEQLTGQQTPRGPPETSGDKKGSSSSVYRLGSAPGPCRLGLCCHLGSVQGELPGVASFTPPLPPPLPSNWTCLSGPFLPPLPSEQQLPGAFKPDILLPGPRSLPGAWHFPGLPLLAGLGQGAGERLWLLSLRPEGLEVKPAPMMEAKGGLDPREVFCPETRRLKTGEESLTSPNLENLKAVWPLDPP
How it was run: as §1

ETV7 = target: T7, ETV7 (Homo sapiens, UniProt Q9Y603 1-341)
T7 sequence: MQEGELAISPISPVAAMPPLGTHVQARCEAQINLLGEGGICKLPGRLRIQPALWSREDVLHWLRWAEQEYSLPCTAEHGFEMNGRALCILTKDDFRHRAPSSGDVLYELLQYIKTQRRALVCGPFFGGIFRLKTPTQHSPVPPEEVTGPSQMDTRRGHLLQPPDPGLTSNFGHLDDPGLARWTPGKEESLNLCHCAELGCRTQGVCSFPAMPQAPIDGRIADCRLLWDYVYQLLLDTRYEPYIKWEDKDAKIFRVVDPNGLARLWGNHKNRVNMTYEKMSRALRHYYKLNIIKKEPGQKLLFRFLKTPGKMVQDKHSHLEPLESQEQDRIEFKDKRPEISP
How it was run: as §1

ERG = target: T8, ERG (Homo sapiens, UniProt P11308 1-479)
T8 sequence: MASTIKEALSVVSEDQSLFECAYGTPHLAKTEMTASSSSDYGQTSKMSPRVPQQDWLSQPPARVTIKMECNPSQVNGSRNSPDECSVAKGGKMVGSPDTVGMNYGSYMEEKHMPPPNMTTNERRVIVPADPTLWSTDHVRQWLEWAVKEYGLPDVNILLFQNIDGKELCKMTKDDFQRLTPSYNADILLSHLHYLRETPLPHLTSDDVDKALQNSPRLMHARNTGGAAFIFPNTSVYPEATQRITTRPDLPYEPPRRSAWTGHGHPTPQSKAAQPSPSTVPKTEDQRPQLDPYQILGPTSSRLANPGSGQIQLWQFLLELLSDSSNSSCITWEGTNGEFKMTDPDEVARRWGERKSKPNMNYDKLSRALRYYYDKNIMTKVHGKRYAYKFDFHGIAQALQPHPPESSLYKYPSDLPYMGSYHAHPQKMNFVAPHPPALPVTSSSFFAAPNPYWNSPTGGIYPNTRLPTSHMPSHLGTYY
How it was run: as §1

ELF3 = target: T9, ELF3 (Homo sapiens, UniProt P78545 1-371)
T9 sequence: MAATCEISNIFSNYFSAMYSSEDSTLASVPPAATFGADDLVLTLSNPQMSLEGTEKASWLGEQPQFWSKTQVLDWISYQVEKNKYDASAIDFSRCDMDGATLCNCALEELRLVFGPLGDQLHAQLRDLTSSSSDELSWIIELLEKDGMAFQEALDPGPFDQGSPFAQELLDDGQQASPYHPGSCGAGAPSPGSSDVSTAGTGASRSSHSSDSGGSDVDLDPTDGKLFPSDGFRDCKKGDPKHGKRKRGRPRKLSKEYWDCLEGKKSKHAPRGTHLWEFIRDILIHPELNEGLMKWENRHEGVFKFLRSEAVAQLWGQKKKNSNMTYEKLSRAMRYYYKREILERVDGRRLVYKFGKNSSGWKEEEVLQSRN
How it was run: as §1

ETS2 = target: T10, ETS2 (Homo sapiens, UniProt P15036 1-469)
T10 sequence: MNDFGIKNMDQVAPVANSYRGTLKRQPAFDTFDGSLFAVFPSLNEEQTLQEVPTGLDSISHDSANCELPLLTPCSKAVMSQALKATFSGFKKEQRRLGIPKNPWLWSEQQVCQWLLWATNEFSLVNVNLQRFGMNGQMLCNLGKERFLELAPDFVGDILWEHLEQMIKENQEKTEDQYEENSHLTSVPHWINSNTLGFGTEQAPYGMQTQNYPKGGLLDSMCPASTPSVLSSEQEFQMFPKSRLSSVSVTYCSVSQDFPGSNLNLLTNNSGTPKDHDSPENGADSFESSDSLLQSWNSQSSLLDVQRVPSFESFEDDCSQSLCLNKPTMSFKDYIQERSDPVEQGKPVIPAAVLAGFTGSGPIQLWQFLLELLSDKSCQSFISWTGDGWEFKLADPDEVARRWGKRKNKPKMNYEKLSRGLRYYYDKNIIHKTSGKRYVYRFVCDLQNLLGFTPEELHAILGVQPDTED
How it was run: as §1

SPDEF = target: T11, SPDEF (Homo sapiens, UniProt O95238 1-335)
T11 sequence: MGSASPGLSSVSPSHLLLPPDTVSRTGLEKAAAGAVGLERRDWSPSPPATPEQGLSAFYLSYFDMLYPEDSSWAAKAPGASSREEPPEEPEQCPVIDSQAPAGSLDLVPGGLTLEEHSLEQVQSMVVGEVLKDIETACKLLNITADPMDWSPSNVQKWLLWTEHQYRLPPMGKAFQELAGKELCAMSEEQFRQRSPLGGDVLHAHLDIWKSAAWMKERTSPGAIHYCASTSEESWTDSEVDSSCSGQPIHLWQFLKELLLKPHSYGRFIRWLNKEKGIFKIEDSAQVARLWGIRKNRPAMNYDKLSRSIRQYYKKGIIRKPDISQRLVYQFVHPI
How it was run: as §1

ETV3 = target: T12, ETV3 (Homo sapiens, UniProt P41162-2 1-143)
T12 sequence: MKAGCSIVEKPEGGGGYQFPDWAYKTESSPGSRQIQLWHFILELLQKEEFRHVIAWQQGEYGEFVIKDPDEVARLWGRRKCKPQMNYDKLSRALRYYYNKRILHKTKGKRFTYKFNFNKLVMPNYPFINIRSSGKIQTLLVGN
How it was run: as §1

Sequence	binding signal (ELK1)	binding signal (GABPA)	binding signal (ELF1)	binding signal (SPIB)	binding signal (FEV)	binding signal (ETV5)	binding signal (ELF4)	binding signal (ELK4)	binding signal (ETV1)	binding signal (ERF)	binding signal (ETV3L)	binding signal (ETV7)	binding signal (ERG)	binding signal (ELF3)	binding signal (ETS2)	binding signal (SPDEF)	binding signal (ETV3)
CAGCCT	1.11 fold enrichment (6-mer frequency, TF over GST control)	1.09 fold enrichment (6-mer frequency, TF over GST control)	1.06 fold enrichment (6-mer frequency, TF over GST control)	1.09 fold enrichment (6-mer frequency, TF over GST control)	1.02 fold enrichment (6-mer frequency, TF over GST control)	1.04 fold enrichment (6-mer frequency, TF over GST control)	1.12 fold enrichment (6-mer frequency, TF over GST control)	1.01 fold enrichment (6-mer frequency, TF over GST control)	1.02 fold enrichment (6-mer frequency, TF over GST control)	1.1 fold enrichment (6-mer frequency, TF over GST control)	1.02 fold enrichment (6-mer frequency, TF over GST control)	1.13 fold enrichment (6-mer frequency, TF over GST control)					
CAGCAT	1 fold enrichment (6-mer frequency, TF over GST control)	1.03 fold enrichment (6-mer frequency, TF over GST control)			1.04 fold enrichment (6-mer frequency, TF over GST control)	1.04 fold enrichment (6-mer frequency, TF over GST control)	1.05 fold enrichment (6-mer frequency, TF over GST control)		1.06 fold enrichment (6-mer frequency, TF over GST control)		1.03 fold enrichment (6-mer frequency, TF over GST control)	1.01 fold enrichment (6-mer frequency, TF over GST control)	1.03 fold enrichment (6-mer frequency, TF over GST control)	1.07 fold enrichment (6-mer frequency, TF over GST control)	1.03 fold enrichment (6-mer frequency, TF over GST control)	1.05 fold enrichment (6-mer frequency, TF over GST control)	
CCCAAG	1.07 fold enrichment (6-mer frequency, TF over GST control)	1.07 fold enrichment (6-mer frequency, TF over GST control)	1.06 fold enrichment (6-mer frequency, TF over GST control)			1.01 fold enrichment (6-mer frequency, TF over GST control)	1.03 fold enrichment (6-mer frequency, TF over GST control)			1.06 fold enrichment (6-mer frequency, TF over GST control)	1.01 fold enrichment (6-mer frequency, TF over GST control)		1.04 fold enrichment (6-mer frequency, TF over GST control)	1.12 fold enrichment (6-mer frequency, TF over GST control)	1 fold enrichment (6-mer frequency, TF over GST control)		1.03 fold enrichment (6-mer frequency, TF over GST control)

From PMC7862700, “An all-to-all approach to the identification of sequence-specific readers for epigenetic DNA modifications on cytosine”
